Of roughly 7,900 targets only a part is listed; those with a hit were picked by preference. About 0.6% of all pairs of compound and target were hits.
Tests used:
Assay in all cases: log2 fold change, soluble protein after heating vs DMSO (PISA); higher = thermal stabilisation; K562 cells, 10 uM, 30 min; active = over 0.2 and 3.5 SD of the protein, either way, in both replicates (recomputed)
bafetinib = compound: Cc1ccc(NC(=O)c2ccc(CN3CC[C@H](N(C)C)C3)c(C(F)(F)F)c2)cc1Nc1nccc(-c2cncnc2)n1 [bafetinib]
Summary of the method: (§1)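 Quantification of soluble protein used TMTpro 16plex LC-MS/MS, with channel sums equalised. Samples were the supernatant after 21,000xg for 90 min of pooled aliquots from K562 cells (2×10^6 cells/mL) treated with 10 μM compound for 30 min, heated for 3 min over 48°C-58°C, and extracted in PBS with 0.5% NP-40 at 4°C. Values, from duplicates, describe thermal stability against control samples on a log2 fold-change scale.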

[1] = compound: Cc1cccc(CC(=O)N2CCc3c2ccc(-c2cn(C)c4ncnc(N)c24)c3F)n1
Summary of the method: as §1

nilotinib = compound: Cc1cn(-c2cc(NC(=O)c3ccc(C)c(Nc4nccc(-c5cccnc5)n4)c3)cc(C(F)(F)F)c2)cn1 [nilotinib]
Summary of the method: as §1

[2] = compound: Cc1nc(Nc2n[nH]c3c2CN(C(=O)N[C@H](CN(C)C)c2ccccc2)C3(C)C)c2sccc2n1
Summary of the method: as §1

dasatinib = compound: Cc1nc(Nc2ncc(C(=O)Nc3c(C)cccc3Cl)s2)cc(N2CCN(CCO)CC2)n1 [dasatinib]
Summary of the method: as §1

[3] = compound: Cc1ncc(-c2ccnc(Nc3ccc(S(C)(=O)=O)cc3)n2)n1C(C)C
Summary of the method: as §1

[4] = compound: Cn1cc(-c2ccc3c(c2)CCN3C(=O)Cc2cccc(C(F)(F)F)c2)c2c(N)ncnc21
Summary of the method: as §1

[5] = compound: Cn1cc(-c2ccc3nnc(C(F)(F)c4ccc5ncccc5c4)n3n2)cn1
Summary of the method: as §1

tipifarnib = compound: Cn1cncc1[C@@](N)(c1ccc(Cl)cc1)c1ccc2c(c1)c(-c1cccc(Cl)c1)cc(=O)n2C [tipifarnib]
Summary of the method: as §1

mubritinib = compound: FC(F)(F)c1ccc(/C=C/c2nc(COc3ccc(CCCCn4ccnn4)cc3)co2)cc1 [mubritinib]
Summary of the method: as §1

[6] = compound: NC(=O)Nc1cc(-c2cccc(F)c2)sc1C(=O)N[C@H]1CCCNC1
Summary of the method: as §1

[7] = compound: NC(=O)c1cnc(N[C@@H]2CCCC[C@@H]2N)nc1Nc1cccc(-n2nccn2)c1
Summary of the method: as §1

[8] = compound: NC1(c2ccc(-c3nc4ccn5c(=O)[nH]nc5c4cc3-c3ccccc3)cc2)CCC1
Summary of the method: as §1

[9] = compound: NCC(=O)Nc1ccc(-n2nc(C(F)(F)F)cc2-c2ccc3c(ccc4ccccc43)c2)cc1
Summary of the method: as §1

entinostat = compound: Nc1ccccc1NC(=O)c1ccc(CNC(=O)OCc2cccnc2)cc1 [entinostat]
Summary of the method: as §1

vorinostat = compound: O=C(CCCCCCC(=O)Nc1ccccc1)NO [vorinostat]
Summary of the method: as §1

citarinostat = compound: O=C(CCCCCCNC(=O)c1cnc(N(c2ccccc2)c2ccccc2Cl)nc1)NO [citarinostat]
Summary of the method: as §1

silmitasertib = compound: O=C(O)c1ccc2c(c1)nc(Nc1cccc(Cl)c1)c1ccncc12 [silmitasertib]
Summary of the method: as §1

[10] = compound: O=C1NC(=O)C(c2cnc3ccccn23)=C1c1cn2c3c(cc(F)cc13)CN(C(=O)N1CCCCC1)CC2
Summary of the method: as §1

[11] = compound: c1cc(OCCN2CCCCC2)cc(-c2n[nH]c3ccc(-c4nnc[nH]4)cc23)c1
Summary of the method: as §1

Measured: log2 fold change

PPID (UniProt Q08752)
inactive: bafetinib 0.015 | [1] 0.075 | nilotinib -0.113 | [2] -0.13 | dasatinib -0.206 | [3] 0.062 | [4] 0.023 | [5] 0.076 | tipifarnib -0.148 | mubritinib -0.005 | [6] -0.073 | [7] -0.075 | [8] -0.093 | [9] -0.065 | entinostat 0.049 | vorinostat 0.108 | citarinostat 0.108 | silmitasertib 0.095 | [10] -0.028 | [11] 0

PMPCB (UniProt O75439)
UniProt O75439, sequence (O75439 whole entry, looked up): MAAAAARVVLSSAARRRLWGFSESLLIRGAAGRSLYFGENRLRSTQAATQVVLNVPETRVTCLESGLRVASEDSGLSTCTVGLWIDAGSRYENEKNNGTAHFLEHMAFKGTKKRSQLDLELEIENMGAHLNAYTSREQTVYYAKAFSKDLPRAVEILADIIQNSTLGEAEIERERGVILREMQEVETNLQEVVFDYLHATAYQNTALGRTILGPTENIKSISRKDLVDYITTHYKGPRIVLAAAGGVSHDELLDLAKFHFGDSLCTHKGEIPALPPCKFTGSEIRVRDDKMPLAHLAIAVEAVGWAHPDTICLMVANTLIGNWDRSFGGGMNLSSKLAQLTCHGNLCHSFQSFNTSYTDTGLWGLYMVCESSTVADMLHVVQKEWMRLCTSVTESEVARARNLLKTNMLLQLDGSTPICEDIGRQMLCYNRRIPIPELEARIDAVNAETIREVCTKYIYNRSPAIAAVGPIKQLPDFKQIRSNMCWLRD
inactive: bafetinib 0.035 | [1] 0.025 | nilotinib -0.054 | [2] 0.089 | dasatinib 0.098 | [3] -0.04 | [4] 0.105 | [5] 0.046 | mubritinib 0.053 | [6] -0.03 | [7] 0.024 | [8] -0.02 | [9] 0.023 | entinostat -0.043 | vorinostat -0.009 | citarinostat 0.037 | silmitasertib -0.103 | [10] -0.012 | [11] 0.023
active: tipifarnib 0.269

PDCD6IP (UniProt Q8WUM4)
UniProt Q8WUM4, sequence (Q8WUM4 whole entry, looked up): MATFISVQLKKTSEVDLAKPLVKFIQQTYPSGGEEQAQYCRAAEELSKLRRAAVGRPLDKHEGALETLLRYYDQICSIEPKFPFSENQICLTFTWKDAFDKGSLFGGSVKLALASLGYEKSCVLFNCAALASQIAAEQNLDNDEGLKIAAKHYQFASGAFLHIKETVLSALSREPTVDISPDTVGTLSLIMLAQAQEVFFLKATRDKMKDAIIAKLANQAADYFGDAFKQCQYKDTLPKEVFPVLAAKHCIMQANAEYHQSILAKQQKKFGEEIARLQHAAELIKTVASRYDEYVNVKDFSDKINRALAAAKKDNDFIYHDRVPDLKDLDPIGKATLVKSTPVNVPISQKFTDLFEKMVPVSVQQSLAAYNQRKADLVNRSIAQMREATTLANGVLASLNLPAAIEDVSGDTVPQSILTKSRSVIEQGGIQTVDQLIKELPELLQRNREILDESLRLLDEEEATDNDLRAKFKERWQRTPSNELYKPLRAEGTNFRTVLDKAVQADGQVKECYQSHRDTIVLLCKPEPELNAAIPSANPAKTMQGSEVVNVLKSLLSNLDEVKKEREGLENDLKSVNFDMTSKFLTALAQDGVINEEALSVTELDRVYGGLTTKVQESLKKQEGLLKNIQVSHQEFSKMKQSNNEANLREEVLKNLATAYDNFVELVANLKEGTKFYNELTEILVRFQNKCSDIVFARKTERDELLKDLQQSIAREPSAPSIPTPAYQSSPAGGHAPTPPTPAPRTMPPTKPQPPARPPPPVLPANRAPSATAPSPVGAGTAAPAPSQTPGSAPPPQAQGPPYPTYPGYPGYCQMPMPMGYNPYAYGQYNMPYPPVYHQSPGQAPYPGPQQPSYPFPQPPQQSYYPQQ
inactive: bafetinib 0.042 | [1] 0.157 | nilotinib -0.116 | [2] -0.205 | dasatinib -0.283 | [3] 0.069 | [4] 0.016 | [5] 0.068 | tipifarnib -0.221 | mubritinib 0.105 | [6] -0.055 | [7] -0.1 | [8] -0.186 | [9] -0.103 | entinostat 0.149 | vorinostat 0.186 | citarinostat 0.113 | silmitasertib 0.094 | [10] -0.009 | [11] 0

QRSL1 (UniProt Q9H0R6)
UniProt Q9H0R6, sequence (Q9H0R6 whole entry, looked up): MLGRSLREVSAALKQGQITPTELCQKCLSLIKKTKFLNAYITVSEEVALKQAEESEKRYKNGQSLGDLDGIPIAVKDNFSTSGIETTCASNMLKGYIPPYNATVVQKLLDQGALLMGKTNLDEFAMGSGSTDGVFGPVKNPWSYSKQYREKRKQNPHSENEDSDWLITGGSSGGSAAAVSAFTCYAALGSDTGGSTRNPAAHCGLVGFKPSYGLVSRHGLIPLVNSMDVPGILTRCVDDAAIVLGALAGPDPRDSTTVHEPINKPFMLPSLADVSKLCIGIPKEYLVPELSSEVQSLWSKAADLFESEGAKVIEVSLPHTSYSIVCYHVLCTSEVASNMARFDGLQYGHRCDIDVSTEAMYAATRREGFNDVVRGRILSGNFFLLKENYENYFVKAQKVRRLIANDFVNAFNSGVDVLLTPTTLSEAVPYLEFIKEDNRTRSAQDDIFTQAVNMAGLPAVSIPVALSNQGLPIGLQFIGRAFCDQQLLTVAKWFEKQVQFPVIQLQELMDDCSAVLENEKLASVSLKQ
inactive: bafetinib -0.036 | [1] 0.048 | nilotinib -0.041 | [2] -0.028 | dasatinib -0.171 | [3] 0.045 | [4] 0.037 | [5] 0.024 | tipifarnib 0.002 | mubritinib -0.102 | [6] -0.092 | [7] -0.007 | [8] -0.218 | [9] -0.089 | entinostat 0.006 | vorinostat -0.063 | citarinostat 0.053 | silmitasertib -0.049 | [10] -0.084 | [11] -0.036

PRIM1 (UniProt P49642)
inactive: bafetinib 0.046 | [1] 0.01 | nilotinib -0.034 | [2] -0.055 | dasatinib -0.161 | [3] -0.009 | [4] -0.033 | [5] 0.009 | tipifarnib -0.073 | mubritinib 0.06 | [6] -0.008 | [7] -0.016 | [8] -0.093 | [9] -0.056 | entinostat 0.041 | vorinostat 0.065 | citarinostat 0.063 | silmitasertib 0.089 | [10] 0.023 | [11] -0.037

PSMD8 (UniProt P48556)
UniProt P48556, sequence (P48556 whole entry, looked up): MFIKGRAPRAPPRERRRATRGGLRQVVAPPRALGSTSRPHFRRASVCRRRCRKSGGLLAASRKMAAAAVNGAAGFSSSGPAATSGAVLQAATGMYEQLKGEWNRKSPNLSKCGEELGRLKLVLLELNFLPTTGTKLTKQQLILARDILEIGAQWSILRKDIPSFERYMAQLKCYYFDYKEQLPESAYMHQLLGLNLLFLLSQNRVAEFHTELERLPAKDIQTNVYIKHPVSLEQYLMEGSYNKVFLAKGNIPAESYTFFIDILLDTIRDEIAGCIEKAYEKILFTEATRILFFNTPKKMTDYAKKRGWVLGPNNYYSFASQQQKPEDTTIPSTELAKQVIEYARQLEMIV
inactive: bafetinib 0.089 | [1] -0.013 | nilotinib 0.039 | [2] 0.054 | dasatinib 0.029 | [3] -0.031 | [4] -0.07 | [5] 0.009 | tipifarnib 0.117 | mubritinib -0.032 | [6] -0.035 | [7] 0.042 | [8] -0.07 | [9] 0.009 | entinostat -0.009 | vorinostat 0.016 | citarinostat -0.015 | silmitasertib 0.007 | [10] 0.019 | [11] -0.101

POLR1A (UniProt O95602)
inactive: bafetinib -0.11 | [1] 0.004 | nilotinib -0.051 | [2] 0.046 | dasatinib 0.046 | [3] -0.003 | [4] -0.16 | [5] -0.057 | tipifarnib 0.019 | mubritinib 0.069 | [6] 0.044 | [7] 0.012 | [8] -0.208 | [9] 0.172 | entinostat -0.012 | vorinostat 0.098 | citarinostat 0.018 | silmitasertib 0.033 | [10] 0.036 | [11] 0.045

PKN2 (UniProt Q16513)
UniProt Q16513, sequence (Q16513 whole entry, looked up): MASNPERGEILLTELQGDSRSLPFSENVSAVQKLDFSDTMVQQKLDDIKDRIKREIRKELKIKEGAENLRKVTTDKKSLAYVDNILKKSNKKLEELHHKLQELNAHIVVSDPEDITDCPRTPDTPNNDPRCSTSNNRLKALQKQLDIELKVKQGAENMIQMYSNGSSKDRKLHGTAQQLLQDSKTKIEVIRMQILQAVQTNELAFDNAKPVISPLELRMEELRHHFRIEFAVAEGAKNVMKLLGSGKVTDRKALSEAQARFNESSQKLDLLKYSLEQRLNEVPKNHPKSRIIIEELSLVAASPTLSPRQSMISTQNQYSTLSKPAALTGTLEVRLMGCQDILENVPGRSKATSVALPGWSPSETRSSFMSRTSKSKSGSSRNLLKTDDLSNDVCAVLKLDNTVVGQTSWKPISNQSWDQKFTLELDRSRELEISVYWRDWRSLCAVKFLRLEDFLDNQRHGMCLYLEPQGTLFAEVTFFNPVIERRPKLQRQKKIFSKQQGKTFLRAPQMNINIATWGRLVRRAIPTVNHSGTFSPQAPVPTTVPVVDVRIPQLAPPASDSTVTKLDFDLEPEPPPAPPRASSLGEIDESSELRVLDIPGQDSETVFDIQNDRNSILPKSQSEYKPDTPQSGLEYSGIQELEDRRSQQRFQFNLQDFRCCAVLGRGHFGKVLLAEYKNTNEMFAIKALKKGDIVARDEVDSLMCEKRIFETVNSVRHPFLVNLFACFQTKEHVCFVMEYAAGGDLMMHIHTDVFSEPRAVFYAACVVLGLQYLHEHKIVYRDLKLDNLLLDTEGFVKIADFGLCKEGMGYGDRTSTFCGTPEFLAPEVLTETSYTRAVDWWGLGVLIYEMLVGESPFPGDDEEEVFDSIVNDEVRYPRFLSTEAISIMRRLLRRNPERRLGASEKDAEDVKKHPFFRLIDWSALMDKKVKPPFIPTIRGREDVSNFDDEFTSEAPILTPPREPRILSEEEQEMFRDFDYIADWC
inactive: bafetinib 0.068 | [1] 0.062 | nilotinib 0.125 | [2] -0.219 | dasatinib -0.138 | [3] 0.051 | [4] 0.016 | [5] 0.01 | tipifarnib -0.059 | mubritinib 0.048 | [6] -0.055 | [7] -0.134 | [8] -0.051 | [9] -0.021 | entinostat 0.105 | vorinostat 0.023 | citarinostat 0.073 | silmitasertib 0.01 | [10] -0.008 | [11] -0.086

PRKCA (UniProt P17252)
inactive: bafetinib -0.043 | [1] -0.066 | nilotinib -0.011 | [2] -0.173 | dasatinib -0.233 | [3] -0.005 | [4] 0.082 | [5] -0.022 | tipifarnib -0.026 | mubritinib 0.054 | [6] -0.085 | [7] -0.134 | [8] -0.181 | [9] -0.029 | entinostat 0.057 | vorinostat 0.117 | citarinostat 0.028 | silmitasertib -0.045 | [10] -0.205 | [11] -0.091

PIP4P2 (UniProt Q8N4L2)
UniProt Q8N4L2, sequence (Q8N4L2 whole entry, looked up): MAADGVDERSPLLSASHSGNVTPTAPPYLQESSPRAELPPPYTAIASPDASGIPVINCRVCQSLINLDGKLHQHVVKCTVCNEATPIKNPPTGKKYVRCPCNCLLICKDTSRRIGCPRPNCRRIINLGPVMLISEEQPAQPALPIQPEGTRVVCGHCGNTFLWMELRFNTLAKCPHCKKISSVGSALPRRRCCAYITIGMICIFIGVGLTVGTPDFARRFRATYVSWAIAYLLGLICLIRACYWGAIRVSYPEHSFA
active: [8] -0.373
inactive: bafetinib -0.083 | [1] -0.111 | nilotinib 0.013 | [2] -0.003 | dasatinib 0.055 | [3] -0.026 | [4] -0.03 | [5] 0.014 | tipifarnib 0.024 | mubritinib 0.005 | [6] 0.02 | [7] -0.152 | [9] -0.024 | entinostat 0.007 | vorinostat 0.042 | citarinostat -0.02 | silmitasertib 0.074 | [10] 0.082 | [11] 0.051

POLR2K (UniProt P53803)
inactive: bafetinib -0.052 | [1] -0.057 | nilotinib -0.021 | [2] 0.029 | dasatinib 0.081 | [3] 0.089 | [4] 0.006 | [5] 0.019 | tipifarnib -0.036 | mubritinib -0.008 | [6] -0.04 | [7] -0.107 | [8] 0.017 | [9] 0.053 | entinostat -0.01 | vorinostat -0.156 | citarinostat 0.13 | silmitasertib 0.097 | [10] 0.002
active: [11] -0.474

PSMC4 (UniProt P43686)
inactive: bafetinib 0.087 | [1] 0 | nilotinib -0.013 | [2] 0.05 | dasatinib 0.052 | [3] -0.019 | [4] -0.128 | [5] -0.037 | tipifarnib 0.117 | mubritinib -0.012 | [6] 0.018 | [7] -0.016 | [8] 0.028 | [9] 0.027 | entinostat -0.023 | vorinostat -0.023 | citarinostat -0.015 | silmitasertib -0.015 | [10] 0.043 | [11] -0.051

PSMD12 (UniProt O00232)
inactive: bafetinib 0.119 | [1] 0.033 | nilotinib 0.026 | [2] 0.044 | dasatinib 0 | [3] -0.001 | [4] -0.088 | [5] -0.022 | tipifarnib 0.019 | mubritinib -0.034 | [6] -0.001 | [7] 0.019 | [8] -0.061 | [9] 0.05 | entinostat 0.001 | vorinostat 0.003 | citarinostat -0.012 | silmitasertib -0.024 | [10] 0.045 | [11] -0.09

PTPMT1 (UniProt Q8WUK0)
UniProt Q8WUK0, sequence (Q8WUK0 whole entry, looked up): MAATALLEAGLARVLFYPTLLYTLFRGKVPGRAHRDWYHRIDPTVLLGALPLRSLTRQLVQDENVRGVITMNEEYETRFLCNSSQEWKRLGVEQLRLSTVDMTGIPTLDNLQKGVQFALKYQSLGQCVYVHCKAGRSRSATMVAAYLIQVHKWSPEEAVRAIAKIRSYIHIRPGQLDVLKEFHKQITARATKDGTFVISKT
inactive: bafetinib -0.16 | [1] -0.003 | nilotinib 0.069 | [2] -0.013 | dasatinib -0.138 | [3] 0.029 | [4] -0.056 | [5] -0.132 | tipifarnib 0.026 | mubritinib -0.006 | [6] -0.087 | [7] -0.264 | [8] -0.263 | [9] -0.166 | entinostat 0.073 | vorinostat 0.049 | citarinostat 0.014 | silmitasertib 0.032 | [10] -0.015 | [11] -0.082

PTGES3 (UniProt Q15185)
UniProt Q15185, sequence (Q15185 whole entry, looked up): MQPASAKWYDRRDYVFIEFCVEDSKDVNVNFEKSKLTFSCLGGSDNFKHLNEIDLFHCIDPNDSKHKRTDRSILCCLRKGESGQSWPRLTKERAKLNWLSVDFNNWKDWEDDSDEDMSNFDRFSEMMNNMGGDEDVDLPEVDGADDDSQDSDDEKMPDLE
inactive: bafetinib -0.05 | [1] 0.028 | nilotinib -0.044 | [2] -0.089 | dasatinib -0.142 | [3] -0.042 | [4] 0.034 | [5] 0.039 | tipifarnib -0.119 | mubritinib -0.091 | [6] -0.043 | [7] -0.006 | [8] -0.123 | [9] 0.017 | entinostat 0.075 | vorinostat 0.002 | citarinostat 0.111 | silmitasertib -0.002 | [10] -0.142 | [11] 0.054

POMK (UniProt Q9H5K3)
UniProt Q9H5K3, sequence (Q9H5K3 whole entry, looked up): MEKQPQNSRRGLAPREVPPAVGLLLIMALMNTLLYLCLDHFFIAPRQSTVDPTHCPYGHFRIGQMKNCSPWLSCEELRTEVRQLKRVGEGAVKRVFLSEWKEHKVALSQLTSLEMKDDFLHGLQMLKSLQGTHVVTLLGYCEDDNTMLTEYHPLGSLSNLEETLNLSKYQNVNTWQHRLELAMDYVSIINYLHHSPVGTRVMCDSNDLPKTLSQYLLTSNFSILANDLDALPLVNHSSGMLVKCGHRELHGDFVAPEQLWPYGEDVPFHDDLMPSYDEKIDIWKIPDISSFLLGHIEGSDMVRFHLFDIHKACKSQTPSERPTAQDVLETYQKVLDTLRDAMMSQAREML
inactive: bafetinib -0.057 | [1] 0.067 | nilotinib -0.032 | [2] -0.029 | dasatinib -0.05 | [3] 0.016 | [4] 0 | [5] 0.034 | tipifarnib -0.044 | mubritinib -0.126 | [6] 0 | [7] 0.058 | [8] -0.173 | [9] -0.044 | entinostat 0.045 | vorinostat 0.04 | citarinostat 0.105 | silmitasertib 0.101 | [10] 0.017 | [11] -0.303

Reference: the supplement of paper PMC10849652
